These results are taken from PubChem BioAssay (NCATS).

Records with an inconclusive call do not appear. A number with no mark means an inactive call. Active and inactive are the calls of the source. Calls come from the whole dose curve. Numbered stars: 1 amine (or outer) side, 2 acyl side, 3 side chain; on linkers, the order of the positions; unused ones are H or OH. Bridge positions count the residues as written; N and C are the ends. Square brackets hold non-standard residues; d marks the D form. Peptide text beside a SMILES is read from it. I, II: the chains in the order shown. Actinocin(9to1) = Cc1c2oc3c(C)ccc(C(=O)[*:1])c3nc-2c(C(=O)[*:2])c(N)c1=O; NMeV = CN[C@H](C(=O)O)C(C)C; Sar = CNCC(=O)O
% is set by controls: 0 for no effect and ±100 for the full control effect; potency is the fitted concentration of half-maximal effect.

This assay in a line: VSVG counterscreen qHTS to identify inhibitors of SARS-CoV-2 cell entry (AID 1645847). Note: nearly all actives have a fitted effect of over 65% in size. To be noted: VSV-G pseudotyped particle entry, luciferase; series mostly up to 57.2 µM; activity change, negative = inhibition: at the top concentration. The text has this: Assay Provider: Wei Zheng, Ph.D.
National Center for Advancing Translational Sciences, National Institute of Health, Rockville, MD.
SARS-CoV-2 spike protein, within the viral envelope, mediates viral attachment and infection of host cells. The SARS-CoV-2 spike protein specifically binds to the host receptor ACE2 (Angiotensin-converting enzyme 2). This interaction promotes endocytosis of the viral particle, additional events lead to viral-host cell membrane fusion and release of the viral contents, allowing viral replication.
While SARS-CoV-2 requires BSL-3 facilities for live virus work, pseudotyped partices (PP) that incorporate SARS-CoV-2 spike proteins without replication elements could facilitate studies on viral entry mechanisms in a BSL-2 setting. This PP cell entry assay could also enable screening of small molecule compound libraries in BSL-2 setting to identify inhibitors of SARS-CoV-2 cell entry.
SEQUENCE No. (e.g., 1, 2, 3, etc.); […] (e.g., Cells, Incubation, Reagent, etc.); VALUE and DESCRIPTION.
1. Cells. Seed 1500 HEK293-ACE2 cells (Expi293F with stable expression of human ACE2) in 2 microL/well media (DMEM, 10% FBS, 1x L-glutamine, 1x Pen/Strep, 1 ug/ml puromycin) in white 1536-well assay plates (Greiner #782073).
2. Incubation. Incubate at 37 degrees C with 5% CO2 overnight (~16 h).
3. Compound. Dispense 23 nL/well compounds in DMSO via pin transfer.
4. Incubation. Incubate for 1 h at 37C 5% CO2.
5. Reagent. Dispense 2 microL/well of vesicular stomatitis virus G glycoprotein (VSV-G) pseudotyped particles (PP). [a] PPs are produced with murine leukemia virus pseudo-typing.
6. Centrifugation. […]
7. Incubation. Incubate at for 48 h at 37C 5% CO2
8. Centrifugation. Remove supernatant with gentle centrifugation using a Blue Washer (BlueCat Bio).
9. Reagent. Dispense 4 microL/well of Bright-Glo Luciferase detection reagent (Promega #E2620).
10. Incubation. Incubate for 5 min at room temperature.
11. Detection. Read luminescence signal (ViewLux plate reader, PerkinElmer). Data was normalized with wells containing VSV-G PP as 100%, and wells containing bald PP (no fusion protein) as 0%.
`COC(=O)Nc1nc2ccc(C(=O)c3cccs3)cc2[nH]1`: the Potency was 152 nM (active).

Regarding `CC(=O)Oc1ccccc1C(=O)Nc1ncc([N+](=O)[O-])s1`, the Potency was 1080 nM (active).

Take `N[C@@H](Cc1ccc(N(CCCl)CCCl)cc1)C(=O)O`: the Potency is 152 nM (active).

For the compound `CC[C@]1(O)C[C@H]2CN(CCc3c([nH]c4ccccc34)[C@@](C(=O)OC)(c3cc4c(cc3OC)N(C=O)[C@H]3[C@@](O)(C(=O)OC)[C@H](OC(C)=O)[C@]5(CC)C=CCN6CC[C@]43[C@@H]65)C2)C1`, the Potency is 17.1 nM (active).

For the compound `O=C1CCc2ccc(OCCCCN3CCN(c4cccc(Cl)c4Cl)CC3)cc2N1`, the Potency is 13600 nM (active).

Regarding `CCCCNc1ccc(C(=O)OCCOCCOCCOCCOCCOCCOCCOCCOCCOC)cc1`, the Potency is 21500 nM (active).

With `CC(C)(C)C(=O)OCOP(=O)(COCCn1cnc2c(N)ncnc21)OCOC(=O)C(C)(C)C`, the Potency was 15.2 nM (active).

With `OCCN1C[C@H](O)[C@@H](O)[C@H](O)[C@H]1CO`, the Potency is 4290 nM (active).

Turning to `COc1c(C)c2c(c(O)c1C/C=C(\C)CCC(=O)O)C(=O)OC2`, the Potency is 482 nM (active).

Consider `C=C(CC)C(=O)c1ccc(OCC(=O)O)c(Cl)c1Cl`, for which the Potency was 1920 nM (active).

Regarding `CCC1=C[C@@H]2CN(C1)Cc1c([nH]c3ccccc13)[C@@](C(=O)OC)(c1cc3c(cc1OC)N(C)[C@H]1[C@@](O)(C(=O)OC)[C@H](OC(C)=O)[C@]4(CC)C=CCN5CC[C@]31[C@@H]54)C2`, the Potency was 1670 nM (active).

In the case of `Nc1ccn([C@@H]2O[C@H](CO)[C@@H](O)C2(F)F)c(=O)n1`, the Potency is 304 nM (active).

For the compound `CNCCC(Oc1ccc(C(F)(F)F)cc1)c1ccccc1` (centres undefined), the Potency is 121 nM (active).

On to `O=C1C(=O)c2ccccc2C(O)=C1C1CCC(c2ccc(Cl)cc2)CC1` (centres undefined), for which the Potency is 9610 nM (active).

Consider `Clc1ccc(COC(Cn2ccnc2)c2ccc(Cl)cc2Cl)cc1` (centres undefined), for which the Potency was 12100 nM (active).

For the compound `COc1cccc2c1C(=O)c1c(O)c3c(c(O)c1C2=O)C[C@@](O)(C(=O)CO)C[C@@H]3O[C@H]1C[C@H](N)[C@H](O)[C@H](C)O1`, the Potency is 152 nM (active).

For `CCCc1cc(=O)[nH]c(=S)[nH]1`, the “activity change, negative = inhibition” value was -8.18%.

`CC/C(=C(\c1ccccc1)c1ccc(OCCN(C)C)cc1)c1ccccc1`: the Potency is 49400 nM (active).

Turning to `Cc1nc(Nc2ncc(C(=O)Nc3c(C)cccc3Cl)s2)cc(N2CCN(CCO)CC2)n1`, the Potency was 3830 nM (active).

Take `CN(C)C(=O)C(CCN1CCC(O)(c2ccc(Cl)cc2)CC1)(c1ccccc1)c1ccccc1`: the Potency is 24100 nM (active).

`O=C(O)c1ccc(-n2nc(-c3ccccc3O)nc2-c2ccccc2O)cc1`: the Potency is 24100 nM (active).

On to `CC(CN(C)C)CN1c2ccccc2CCc2ccccc21` (centres undefined), for which the Potency was 1920 nM (active).

For the compound `Nc1ncn([C@@H]2O[C@H](CO)[C@@H](O)[C@H]2O)c(=O)n1`, the Potency was 19200 nM (active).

With `CCc1c2c(nc3ccc(OC(=O)N4CCC(N5CCCCC5)CC4)cc13)-c1cc3c(c(=O)n1C2)COC(=O)[C@]3(O)CC`, the Potency is 171 nM (active).

Take `CN1CCC(=C2c3ccccc3C=Cc3ccccc32)CC1`: the Potency was 192 nM (active).

For `COC(=O)C1=C(C)NC(C)=C(C(=O)OCC(C)C)C1c1ccccc1[N+](=O)[O-]` (centres undefined), the Potency was 5410 nM (active).

Regarding `COC(c1ccccc1)(c1ccccc1)[C@H](Oc1nc(C)cc(C)n1)C(=O)O`, the “activity change, negative = inhibition” value is -5.44%.

For `CC(=O)[C@]1(O)Cc2c(O)c3c(c(O)c2[C@@H](O[C@H]2C[C@H](N)[C@H](O)[C@H](C)O2)C1)C(=O)c1ccccc1C3=O`, the Potency was 85.7 nM (active).

With `Cc1c2oc3c(C)ccc(C(=O)N[C@@H]4C(=O)N[C@H](C(C)C)C(=O)N5CCC[C@H]5C(=O)N(C)CC(=O)N(C)[C@@H](C(C)C)C(=O)O[C@@H]4C)c3nc-2c(C(=O)N[C@@H]2C(=O)N[C@H](C(C)C)C(=O)N3CCC[C@H]3C(=O)N(C)CC(=O)N(C)[C@@H](C(C)C)C(=O)O[C@@H]2C)c(N)c1=O` (I: T[dV]P[Sar][NMeV] / II: T[dV]P[Sar][NMeV]; ester I:1-I:C, II:1-II:C; linker I:N-II:N via Actinocin(9to1)), the Potency was 42.9 nM (active).

Regarding `CN(C)CCCN1c2ccccc2Sc2ccc(Cl)cc21`, the Potency is 17100 nM (active).

Take `CC[C@]1(O)C[C@@H]2CN(CCc3c([nH]c4ccccc34)[C@@](C(=O)OC)(c3cc4c(cc3OC)N(C)[C@H]3[C@@](O)(C(=O)OC)[C@H](OC(C)=O)[C@]5(CC)C=CCN6CC[C@]43[C@@H]65)C2)C1`: the Potency was 34.1 nM (active).

As to `COC(=O)Nc1nc2ccc(C(=O)c3ccccc3)cc2[nH]1`, the Potency is 1520 nM (active).

Take `Cc1cn([C@H]2C[C@H](N=[N+]=[N-])[C@@H](CO)O2)c(=O)[nH]c1=O`: the Potency is 429 nM (active).

With `COc1c(C)c2c(c(O)c1C/C=C(\C)CCC(=O)OCCN1CCOCC1)C(=O)OC2`, the Potency was 429 nM (active).
